Source: PubChem
ERK EGF block: inhibitors of EGF-stimulated ERK signaling pathway. HEK293-V1b, EGF-stimulated phospho-ERK AlphaScreen. Potency, µM (titrated, usually from 11.5 µM), usual class: inhibitors. hit rate 0.41% among 130,000. AID 1454; active = well fitted inhibition curve with a large enough effect; note: nearly all actives have a fitted effect of over 55% in size
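In this qHTS, HEK293 cells with stable type-1 vasopressin (V1b) receptor were exposed to compound at 37C for 30 min, stimulated 5 min with EGF at 25 nM, lysed, and probed for phospho-ERK by AlphaScreen.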
Large screens that a line does not name were inactive; ! = not confirmed by another sample. The full list was thinned out, with hits kept by preference.

Cc1[nH]c2ccccc2c1/C=N/NC(=S)NC(C)C	none
COC(=O)N1[C@H]2CC[C@@]3(C)C=C(C)O[C@]1(C)C3c1ccccc12	none
COc1cccc([C@@H]2Oc3ccc(Br)cc3C[C@H]2OC(=O)Nc2cc(OC)c(OC)c(OC)c2)c1	none
CCOc1ccc(CNC(=O)CCCc2cn(C)c3ccccc23)cc1OC	none
CN(C)C(=O)/N=N/C(=O)N(C)C	none
CCN(CC)c1ccc(N=Nc2nn(C)c(C)c2[N+](=O)[O-])cc1	ERK EGF block 15.8µM
COc1ccc(OCCn2nnc(-c3ccc(Cl)cc3)n2)cc1	none
O=[N+]([O-])c1ccc(-c2cn3nc(-c4ccccc4)c(-c4ccccc4)nc3n2)cc1	none
COc1ccccc1-c1cncnc1NCc1cccc(C)c1	none
Cc1cc(C(C)(C)C)ccc1OCCCCN1CCCC1	none
N#Cc1cccc(-c2nc(N3CCNCC3)c3ccccc3n2)c1	none
COc1ccccc1NS(=O)(=O)c1cc(NC(=S)NCC2CCCO2)ccc1C (configuration not stated)	none
COc1ccc2c(c1)[C@]1(C)CCC(=O)C[C@H]1CC2	none
COc1ccc2c(c1)C(=O)[C@H](OC(=O)NS(=O)(=O)c1ccc(F)cc1)[C@@H](c1ccc(OC)c(Br)c1)O2	none
NC[C@](O)(CS(=O)(=O)O)c1ccc(Cl)cc1	none
CCOC(=O)N1CCc2c(sc(NC(=O)CN3CCN(C)CC3)c2C(=O)Nc2ccccc2)C1	none
CC(OC(=O)C1CCCCC1)c1nc2ccccc2[nH]1 (configuration not stated)	none
CCCCCCCCCCCCC/C=C/[C@@H](O)[C@H](CO)NC(=O)CCCCCCC	none
COc1ccc2nc3ccccc3nc2c1N	ERK EGF block 28.2µM
CCOC(=O)c1sc(Nc2nc3c(OC)cccc3s2)cc1C	ERK EGF block 25µM
CN(C)c1ccc(N=Nc2ccccc2C(=O)OCC(=O)NCC2CCCCC2)cc1	ERK EGF block 13µM
CN(C)c1ccc(/C=C/c2ccc3c4ccccc4ccc3[n+]2-c2ccccc2)cc1	ERK EGF block 25.1µM
CC(=O)OCC(=O)[C@@]1(O)CCC2C3CC[C@H]4CC(O)CC[C@@]4(C)C3C(=O)C[C@]21C (some centres not stated)	none
COc1ccccc1/C=C/C(=O)N1CCCC1	none
COC(=O)N1CCC[C@@]2(CCN(c3ccccn3)C2)C1	none
CC[C@H]1NC(=O)c2cc(S(N)(=O)=O)c(Cl)cc2N1	none
O=C(CSc1nc2ccccc2c(=O)n1-c1ccccc1)N1CCC1	none
Cc1nc2ccc(S(=O)(=O)Nc3cccc(-c4nc5cccnc5s4)c3)cc2s1	ERK EGF block 25µM
COC(=O)c1ccc(C(NC(=O)OCc2ccccc2)/C(F)=C/[C@@H](C)C(=O)Nc2ccc(OC)cc2)cc1 (some centres not stated)	none
O=S(=O)(Nc1cccc(-c2nc3cccnc3s2)c1)c1ccc2c(c1)CCCC2	none
CCn1c(SCC#N)nc2ccccc2c1=O	none
CC1(C)CCC[C@]2(C)C3CC(=O)O[C@@]3(C)CC[C@H]12 (some centres not stated)	none
O=[N+]([O-])c1cccnc1N/N=C/c1ccccc1O	none
N[C@@H](CO)C(=O)NNCc1ccc(O)c(O)c1O	none
COc1cccc2c1C(=O)c1c(O)c3c(c(O)c1C2=O)C[C@@](O)(C(C)=O)C[C@@H]3O[C@H]1C[C@H](N)[C@H](O)[C@H](C)O1	ERK EGF block 25.1µM!
COC(=O)N[C@H](C[N+](=O)[O-])c1cccc(C)c1	none
CCOC(=O)N1CCc2c(sc(NC(=O)CN3CCOCC3)c2C(=O)Nc2ccccc2)C1	ERK EGF block 35µM
CC(C)Oc1ccc(-c2nc(NCC3CCCO3)c3ccccc3n2)cc1 (configuration not stated)	ERK EGF block 32µM
C/C(=N\NC(=O)c1cc(-c2cccs2)nc2ccccc12)c1ccccn1	none
COc1ccccc1-c1nc2ccccc2nc1-c1ccccc1OC	none
O=C1c2ccccc2C(=O)c2c(O)ccc(O)c21	none
COc1ccccc1CNc1ncnc2ccc(-c3cccnc3)cc12	none
C/C(=N\NC(=O)c1ccccc1)c1nc2ccccc2n1C	none
O=C(/C=C/c1cccc([N+](=O)[O-])c1)Nc1ccccc1N1CCOCC1	none
C=CCC(C)(O)/C=C/c1ccccc1 (configuration not stated)	none
C/C(N)=C(/C#N)C(=O)COC(=O)c1cc2c(s1)CCCC2	none
C=C(C(C)=O)C(O)c1ccco1 (configuration not stated)	none
N#C/C(=C\C1=C(N2CCOCC2)C(=C/c2cccc([N+](=O)[O-])c2)/CC1)C(=O)Nc1ccccc1F	ERK EGF block 3.5µM
Cc1ccc(CNC(=O)c2nn(C)c(C)c2[N+](=O)[O-])cc1	none
COC(=O)[C@@H]1C[C@@]2(O)[C@@H](O)[C@@H](O)[C@@H](O)C[C@H]2N1Cc1cc(F)ccc1F	none
S=C1NCCc2ccccc2C1c1ccccc1Cl (configuration not stated)	none
CCC(C)(C)c1ccc(OCCCC[n+]2cccc(C)c2C)c(C(C)(C)CC)c1	ERK EGF block 32µM
Cc1cc(C)cc(NC(=S)NCCSc2ccc(Cl)cc2)c1	none
CC(=O)NCCNc1nc(-c2ccccc2CN(C)C)nc2ccccc12	none
CC(C)C[C@@H](CC(=O)N[C@@H](CCC(=O)O)CC(=O)O)NC(=O)[C@@H]1CNCC[C@H]1NC(=O)C[C@@H](NC(=O)C[C@H](CO)NC(=O)[C@@H]1CNCC[C@H]1N)C(C)C	none
COc1ccccc1/C=C/C(=O)/C=C/c1ccccc1O	ERK EGF block 35.5µM
CN(C)c1ccc(/C=C/C#N)cc1	none
C=C(C(C)=O)C(O)c1ccccc1 (configuration not stated)	none
CCC[C@@H]1C[C@@]1(CCC)C(NP(=O)(c1ccccc1)c1ccccc1)c1ccc(Cl)cc1 (some centres not stated)	none
CCN(CC)c1ccc(N=Nc2ncn[nH]2)cc1	none
COc1ccc2c(c1)O[C@H](c1ccc3c(c1)OCO3)[C@@H](OC(=O)NCCOc1ccccc1)C2=O	none
O=C1NCCN1c1ncc([N+](=O)[O-])s1	none
Clc1cccc2c1Sc1ccccc1CC2N1CCNCC1 (configuration not stated)	ERK EGF block 28.2µM
CCN(Cc1ccccc1)c1ccc(/C=N/NS(=O)(=O)c2ccc(C)c([N+](=O)[O-])c2)cc1	none
C=C[C@@H]1CN2CC[C@@H]1C[C@@H]2[C@H](O)c1ccnc2ccc(OC)cc12	none
N#Cc1ccc(-c2csc(NC(=O)c3ccc(N4C(=O)CCC4=O)cc3)n2)cc1	none
Cn1c(CNC2CCCCC2)nc2ccccc21	none
CS(=O)(=O)c1ccc(CNC(=O)[C@@H]2C[C@H]2[C@@H](NP(=O)(c2ccccc2)c2ccccc2)c2ccccc2)cc1	none
CCOC(=O)c1cc(N)cc([N+](=O)[O-])c1	none
CC(=O)N(C[C@@H](O)CO)c1c(I)c(C(=O)NC[C@@H](O)CO)c(I)c(C(=O)NC[C@@H](O)CO)c1I	none
COc1cccc2sc(NN)nc12	none
COCC(=O)N1CCC[C@@]2(CCN(C(=O)Nc3cccc(F)c3)C2)C1	none
Cc1cc(C)c(C)c(N=Nc2nc3ccccc3n2C)c1C	ERK EGF block 14µM
C[C@@H](C(=O)Nc1ccc2ccccc2c1)[C@H]1C[C@]1(C)[C@H](NC(=O)c1ccccc1)c1ccccc1	none
Nc1nc(-c2ccccc2)c(-c2ccc([N+](=O)[O-])cc2)s1	ERK EGF block 25µM
